Screening data from PubChem.
HTT aggregate – mutant huntingtin aggregation inhibition. PC12 HttQ103-GFP aggregates, Acumen cytometry, 40 h. Potency, µM (highest dose often 46.1 µM), for the others: at the highest dose activity change, negative = inhibition, hits mostly inhibitors. actives 1.1% (n = 220,000). AID 1688; further: potency means the concentration at half of the fitted maximal effect; on the % scale 0 is the no-effect control and ±100 the full control effect; nearly all actives have a fitted effect of over 60% in size
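PC12 cells with ecdysone-inducible HTT exon1 Q103-GFP, induced by 100 nM tebufenozide, given compounds in a concentration series. GFP aggregates (1–25 um, 6 SD above background) counted in lysates by laser-scanning cytometry, 488 nm excitation.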
PNC inhibitor – inhibitors of perinucleolar compartment assembly | PC3M PTB-GFP, PNC prevalence imaging, 16 h; stronger effect = lower value | activity change (PNC), negative = inhibition, % at 10 µM | actives 3.1% (n = 140,000);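 active means readout at or below -70, meaning at least 70% loss of cells showing the perinucleolar compartment, a nuclear body marking cancer cells; inconclusive means readout between -30 and a set limit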;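 further: plate controls were DMSO wells for no effect and camptothecin positive control wells for full effect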
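Compounds are pinned in duplicate onto adhered PC3M cells stably expressing GFP-tagged PTB and incubated 16 h at 37 C. Cells are then fixed, nuclei stained with Hoechst, and PNC-positive cells counted.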
HTT cytoprotect – Huntington cell model cytoprotection by ATP luminescence; PC12 HTT-Q103 induced, cytoprotection, ATP luminescence, 40 h; AID 1471; Potency, µM (top dose mostly 56.4 µM), inactives show cytoprotection (ATP increase), hits mostly activators; actives 0.14% (n = 230,000); further: potency means the concentration at half of the fitted maximal effect; % of control where 0% means no effect; nearly all actives have a fitted effect of over 45% in size
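Cells were plated at 1500 per well in phenol red-free DMEM with 5% equine and 5% calf serum. Tebufenozide (100 nM final) and compounds were added, then ATPlite reagent, and luminescence was read.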
* hit, by the source's call; u = inconclusive; x = no result given; [ ] = remark or other dose. This is one part of a sample in which hits are shown more often than they occur. Unless noted, the call rests on the fitted dose curve; in most records, active means well fitted curve in the direction sought with a large enough effect; inconclusive means small, poorly fitted or top-dose-only effect, or another doubt; inactive means no such curve, though single readings can be large; an effect the other way counts as inactive or inconclusive.

SMILES	HTT aggregate	PNC inhibitor	HTT cytoprotect
C=CCNC(=O)/C(=C/c1cn(-c2ccccc2)nc1-c1cccc([N+](=O)[O-])c1)NC(=O)c1ccccc1	31.7%	14.4	14.8%[10 µM]
Brc1ccc(-c2noc(COc3ccc4c(c3)CCC4)n2)o1	-29.2%	-80.3*	0.4%[10 µM]
CC(=O)N1CCN(c2ccccc2NC(=O)c2ccc(C#N)cc2F)CC1	16.9%[9.22 µM]	x	36.0%[10 µM]
COc1ccc(C(=O)C2CCCN(Cc3c(C)[nH]c4ccccc34)C2)c(OC)c1 (configuration not stated)	35.5µM*	x	-14.7%[10 µM]
COc1ccc(C(=O)N2CCC(C(=O)c3c(C)cc(C)cc3C)CC2)cc1	-3.9%[9.22 µM]	x	4.1%[10 µM]
CCn1c(=O)c(-c2ccccc2)c(O)c2ccccc21	-7.3%[9.22 µM]	-10.6	12.0%
CC1(C(=O)O)Cc2ccccc2C(=O)O1 (configuration not stated)	2.6%[9.22 µM]	-100.9*	-6.9%
CC1CN(C(=O)N(C)C)CCN1C(=O)N(C)C (configuration not stated)	-5.7%	-126.5*	-4.8%
O=S(=O)(c1ccc2ccccc2c1)N1CCN(S(=O)(=O)c2ccc3ccccc3c2)CC1	x	x	0.2%[10 µM]
CCOc1nc(NC(C)C)nc(NC(C)C)n1	-3.0%	10.8	-1.3%
N#CC1=C(N)Oc2cc(O)ccc2C1c1ccncc1 (configuration not stated)	18.8%	u	-3.0%
CCCCCCCCCn1c2c(c(=N)c3c1CCC3)CCCC2	-32.8%[9.22 µM]	x	-75.8%[10 µM]
N#Cc1ccc(C(=O)Nc2nnc(-c3cccs3)o2)cc1	3.9%[9.22 µM]	x	16.6%[10 µM]
Clc1nc(-c2cccnc2)nc2scc(-c3ccccc3)c12	-20.8%	2.1	-20.1%[10 µM]
COc1ccc(-c2cc3ccccc3n2CC(O)CN2CCCCC2)cc1 (configuration not stated)	-33.2%[9.22 µM]	x	-11.4%[10 µM]
CCn1c(NCc2cc(OC)ccc2OC)nc2ccccc21	7.9%	-22.4	-32.2%
CC(=O)/C(C#N)=C1\NC(=O)C(Cc2ccc(C)c(C)c2)S1 (configuration not stated)	u	-107.5*	-49.8%
COc1ccc(CNC(=O)Cn2cnc3c(=O)n(C)c(=O)n(C)c32)cc1	0.631µM*	u	-10.0%[0.074 µM]
O=C(NC(=S)NNC(=O)c1cccs1)c1ccco1	11.2µM*	26.0	-77.5%
Cc1ccc2c(c1)C=CC(C#N)N2C(=O)c1ccccc1 (configuration not stated)	24.8%	-88.2*	-10.4%[0.074 µM]
CC1=CC2=NC(=O)CC(C)(C(=O)N(CC(=O)NC3CCCC3)c3ccccc3C)N2C=C1 (configuration not stated)	-22.9%[9.22 µM]	x	-8.1%[10 µM]
Cc1nc(Nc2nc(CSc3nc4ccccc4[nH]3)cc(=O)[nH]2)nc2ccccc12	-26.1%	-96.6*	x
Cc1ccccc1Oc1cc(-n2ncc(Cl)c(Cl)c2=O)ncn1	u	-86.5*	-96.7%[10 µM]
Cc1cc(C)c2c(=O)c(/C=C3\NC(=S)NC3=O)coc2c1	-8.0%[9.22 µM]	x	12.0%[10 µM]
CCCOc1ccc(OCCOCCNCc2ccccc2)cc1	5.2%	-8.7	-12.2%[10 µM]
SMILES	HTT aggregate	PNC inhibitor	HTT cytoprotect
CCNc1ncc2nc(-c3ccccc3)c(=O)n(CCc3ccccc3)c2n1	x	x	-11.8%
O=C(Nc1cc(C(F)(F)F)ccc1N1CCOCC1)c1c(F)c(F)c(F)c(F)c1F	7.2%	u	-14.1%
NC(=O)C1CCN(CCC(=O)Nc2ccc(Br)cc2)CC1	x	-21.7	0.112µM*
CC(=O)Nc1ccc(OCCC[n+]2ccccc2)cc1	0.3%[9.22 µM]	x	-2.4%[10 µM]
CCC1Sc2ccccc2N(CC(=O)NCCC(C)C)C1=O (configuration not stated)	-27.3%	44.9	-6.1%
Cc1nc2scc(-c3ccc(Cl)cc3)c2c(=O)n1N	-31.5%	x	-78.0%
Cc1ccc(C)c(SCC(=O)OC/C(O)=C(\C#N)c2nc3ccccc3[nH]2)c1	28.2%	x	0.6%
Cc1nc2ccccc2c2oc(C(=O)NCC3COc4ccccc4O3)cc12 (configuration not stated)	u	-15.3	7.9%[10 µM]
CCc1cc[n+](-c2nc([O-])sc2C=O)cc1	-1.8%	0.2	-14.4%
COC(=O)C1CC(=O)c2ccsc2C1 (configuration not stated)	-0.2%	-109.0*	x
CCCCNC(=S)N/N=C/c1ccc(OCC(=O)Nc2c(C)cc(C)cc2C)c(OC)c1	-6.3%	-81.9*	0.1%[10 µM]
CCOC(=O)c1c(-c2cccc3ccccc23)csc1NC(=O)C1C2CCC(O2)C1C(=O)O (configuration not stated)	5.4%	-4.0	-16.6%[10 µM]
Cc1cc(C)c(-c2csc(NC(=O)c3n[nH]c(=O)c4ccccc34)n2)c(C)c1	-17.9%	-89.3*	1.4%[10 µM]
COc1ccc(-c2cc(C(=O)N3CCOCC3)no2)cc1OC	7.8%	-8.5	-11.4%
Cc1ccc(C)c2c1[nH]c1ccccc12	3.7%	26.0	33.8%
CC(=O)c1c(C)[nH]c(C(=O)OCCCCN2C(=O)c3ccccc3C2=O)c1C	2.82µM*	-17.3	-35.7%
COc1ccc(C2C(C(=O)Nc3cccnc3)=C(C)Nc3nc(-c4cccs4)nn32)cc1OC (configuration not stated)	-2.4%	-108.4*	6.0%[10 µM]
CCCCN(c1ccccc1)c1ncnc2nc[nH]c12	u	18.0	-2.3%
C=C1C2(C(=O)Nc3ccc(SC(F)F)cc3)CCC(C2)C1(C)C (configuration not stated)	28.1%	u	-8.5%[10 µM]
COc1ccc(/C=N/N2CCOCC2)cc1O	-4.2%	-81.5*	x
CCCS(=O)(=O)N1CCCC(C(=O)NCCCN(CC)c2cccc(C)c2)C1 (configuration not stated)	17.1%	27.8	-17.5%
COCCNC(=O)CSc1nc2ccccc2c(=O)n1CCC(=O)NCCc1ccc(OC)c(OC)c1	-2.8%	x	-38.2%
Fc1ccc(CSc2ncnc3ccccc23)cc1	15.5%	x	-17.0%[10 µM]
Cc1cc(NC(=O)CCN2CCC(C(N)=O)CC2)ccc1Br	-5.2%	u	5.2%
COc1ccc(C(=O)C2CCCN(Cc3ccc(C#CCCO)cc3)C2)c(OC)c1 (configuration not stated)	-15.2%[9.22 µM]	x	-4.7%[10 µM]
SMILES	HTT aggregate	PNC inhibitor	HTT cytoprotect
CC(C)Cn1c(SCC(=O)N2CCc3ccccc3C2)nc2cc(Cl)ccc2c1=O	10µM*	1.4	13.9%[10 µM]
COc1cccc(C2=NOC(C(=O)NCc3ccc(F)cc3)C2)c1 (configuration not stated)	4.7%	26.9	-28.8%
C=CCOn1c(C)c(C(C)=O)c2c3no[n+]([O-])c3ccc21	22.4µM*	9.1	6.9%[10 µM]
O=C(c1cc(F)ccc1F)C1CCCN(C(=O)CCc2cnccn2)C1 (configuration not stated)	9.8%[9.22 µM]	x	25.8%[10 µM]
O=S(=O)(/N=C(/Nc1ccc(Cl)c(S(=O)(=O)Nc2ccccc2Cl)c1)c1ccc(F)cc1)c1ccccc1	u	x	-4.1%[10 µM]
Cc1ccc2[nH]c3c(c2c1)CCC3=O	28.7%	-9.8	-15.8%
CCOC(=O)N1CCN(S(=O)(=O)c2ccc(OCC(=O)OC)c(C)c2)CC1	2.2%	-84.0*	-17.5%[0.074 µM]
O=C(NC1CCCCCCC1)C1CCC(CNc2c(N3CCCC3)c(=O)c2=O)CC1 (configuration not stated)	1.5%	-119.3*	-8.9%[10 µM]
CS(=O)(=O)CCC(C(=O)OCc1ccc(Br)cc1)N1C(=O)c2ccccc2C1=O (configuration not stated)	-14.1%	8.6	25.6%[10 µM]
COCCN1C(=O)N[C@@H](CCc2ccccc2)C(C(=O)OC)=C1C	x	x	-2.1%
CC(C)NC(=O)c1cc(C(=O)c2cc(Cl)ccc2O)coc1=N	7.94µM*	-26.6	-9.5%
COc1ccc(/C=C/C(=O)OCC(=O)Nc2ccc(S(N)(=O)=O)cc2)cc1OC	15.8%	x	x
Nc1c(C(=O)Nc2ccc(S(=O)(=O)N3CCCC3)cc2)sc2nc3ccc(OC(F)(F)F)cc3cc12	u	-19.1	-6.4%[10 µM]
